Screening data deposited in PubChem BioAssay by National Center for Advancing Translational Sciences (NCATS).
Hits are enriched below; roughly 9.9% of the tested compounds scored in any of these assays.
MCF10A rerep: inducers of DNA re-replication in MCF 10A breast cells; MCF 10A DNA re-replication, Hoechst nuclear intensity, 48 h; Potency, µM (titrated, usually from 46.1 µM), for inactives: at the highest dose activity, positive = re-replication, actives largely listed as activators; actives 2.9% (n = 350,000); note: potency is the fitted concentration of half-maximal effect; % of control where 0% means no effect; nearly all actives have a fitted effect of over 50% in size
SW480 rerep: inducers of DNA re-replication in SW480 colon cancer cells. SW480 DNA re-replication, Hoechst DNA content imaging, 48 h. Potency, µM (series often up to 46.1 µM), for inactives: at the top dose re-replication activation, usual class: activators. actives 1.8% (n = 340,000); note: potency is the fitted concentration of half-maximal effect; % of control where 0% means no effect; nearly all actives have a fitted effect of over 55% in size
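First, 250 cells per well were seeded. Next, compound or vehicle (23 nL) was pinned in, plates sat 48 hr at 37 C. Finally Hoechst was added for 40 min before fluorescence scanning.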
IL-1B inflam inh: inhibitors of inflammasome signaling (IL-1 beta secretion); activity change, % at 57.5 µM; actives 4.7% (n = 360,000); THP-1 LPS/ATP IL-1B secretion, AlphaLISA, 16 h; stronger effect = lower value; in the data active = activity change below about -50%; inconclusive = mostly about -30% to -49%; note: % is set by controls: 0 for no effect and ±100 for the full control effect
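Secreted IL-1B measured by AlphaLISA bead assay after 16 h compound exposure of THP-1 cells; compounds (final up to 57.5 uM) added 1 h before LPS (250 ng/mL) and ATP (1.25 mM) stimulation; lower signal means less secretion.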
KB-V1 MDR tox: KB-V1 MDR subline cytotoxicity. KB-V1 MDR cells viability, CellTiter-Glo, 72 h. Potency, µM (highest dose often 46.1 µM), most hits filed as cytotoxic. actives 3.4% (n = 400,000). AID 1347076; note: potency is the fitted concentration of half-maximal effect; % is set by controls: 0 for no effect and ±100 for the full control effect; nearly all actives have a fitted effect of over 60% in size
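KB-V1, DMEM (no phenol red) + 10% FBS; cpd pin-transferred, titration series; 72 h, 37 degrees C; CellTiter-Glo, luminescence. Data normalized, curve-fit.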
KB-3-1 cytotox: kills parental KB-3-1 adenocarcinoma cells | KB-3-1 viability, CellTiter-Glo ATP luminescence, 72 h | Potency, µM (doses to about 46.1 µM), actives largely listed as cytotoxic | actives 1.4% (n = 400,000) | AID 1347075; note: potency is the fitted concentration of half-maximal effect; % is set by controls: 0 for no effect and ±100 for the full control effect; nearly all actives have a fitted effect of over 60% in size
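Parental KB-3-1 adenocarcinoma cells in phenol-red-free DMEM with 10% FBS were pin-treated with compounds at several concentrations, incubated 72 h at 37 °C, and viability read by CellTiter-Glo luminescence; concentration-effect curves were fitted after normalization.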
Numbers without * were called inactive; i = inactive; ? = inconclusive; . = not tested or not shown; ! = not confirmed by another sample; [ ] = remark or other dose. Unless noted, calls come from the whole dose curve; as a rule, active = well fitted curve in the direction sought with a large enough effect; inconclusive = small, poorly fitted or top-dose-only effect, or another doubt; inactive = no such curve, though single readings can be large; an effect the other way counts as inactive or inconclusive.

SMILES	MCF10A rerep	SW480 rerep	IL-1B inflam inh	KB-V1 MDR tox	KB-3-1 cytotox
N#CCc1c(C#N)c(N)nc(N2CCN(Cc3ccc4c(c3)OCO4)CC2)c1C#N	16µM*	9%	-28	21µM*	?
O=C(CN(C1CCCCC1)C1CCCCC1)N1CCc2ccccc2C1	?	?	-99*	i	i
CN(C)CCCN=c1cc(-c2ccccc2)oc2ccc(Cl)cc12	20%	5%	-50*	?	?
COc1ccc(S(=O)(=O)NCc2ccccn2)cc1Br	-11%	-1%	-12	i	i
Cc1ccc(CN2CC(C(=O)N3CCN(S(=O)(=O)c4cccc(F)c4)CC3)CC2=O)cc1 (centres undefined)	4%	-4%	-4	?	i
COc1cc2c(cc1OC)C(SC)=NC(C)(C)C2	-1%	181%	-102*	i	i
CN(C)c1ccc(P(=O)(OCc2ccccc2)C(O)c2ccccc2)cc1 (centres undefined)	?	-16%	.	?	i
COC(=O)c1c(-c2ccncc2)csc1NC(=O)c1ccoc1C	?	0%	?	6.5µM*	?
CCOC(=O)c1sc(NC(=O)c2cc(-c3ccccc3)nc3ccccc23)c(C#N)c1C	2.6µM*	0%	-62*	?	15µM*
CCn1cc(CN2CCc3c([nH]c4ccccc34)C2c2cccc(OC)c2OC)c(C)n1 (centres undefined)	1%	-2%	0	i	i
Cc1ccc2nc(NCCCO)nc(-c3ccccc3)c2c1	?	?	-4	?	i
Cc1ccccc1NC(=O)c1ccc2c(O)c(S(=O)(=O)c3ccccc3)c(=O)[nH]c2c1	-1%	-13%	-3	?	i
CCN(CC)c1ccc(CNc2nc3ccccc3n2CCN2CCOCC2)cc1	28%	-13%	-76*	i	i
COc1ccc(-c2cn3nc(SCC(=O)Nc4cccc(C)c4C)ccc3n2)cc1	.	.	.	?	i
COc1ccc(-n2c(-c3ccc(Br)cc3)c[n+]3c2SC(C)C3)cc1 (centres undefined)	-1%	4%	-97*	i	5.8µM*
COc1ccc(NC(=O)c2cccc(S(=O)(=O)N(C)c3ccccc3)c2)cn1	16%	-1%	10	3.3µM*	?
CC(=O)Nc1ccc(S(=O)(=O)N(CC(=O)O)Cc2ccccc2)cc1	-2%	-2%[9.22 µM]	24	i	i
Clc1ccc(OCCn2cnc3ccccc32)c(Cl)c1	10%	-1%	-29	16µM*	?
CN(C)CC/C=C1\c2ccccc2Sc2cc(F)c(Cl)cc21	23%	?	-93*	?	i
CN(C(=O)c1cccc(NC(=O)Cc2ccc(NC(=O)C3CCN(C(=O)CCc4ccccc4)CC3)cc2)c1)C1CCC1	-21%	-27%	-17	i	i
O=C(OC[C@@H](O)CO)c1ccccc1Nc1ccnc2cc(Cl)ccc12	1%[20.6 µM]	-7%[20.6 µM]	.	.	.
Cc1ccc(N(CC(=O)N2CCCCCC2)S(C)(=O)=O)cc1	.	.	-7	i	i
CCCCCOC(=O)Nc1ccc(S(=O)(=O)Nc2cccc([N+](=O)[O-])c2)cc1	?	0%	-88*	i	i
CCOc1ccc(NC(=O)CC2C(=O)N(c3ccccc3)C(=O)N2CCc2cccs2)cc1 (centres undefined)	-1%	?	-8	5.8µM*!	i
Cc1cccc(C(=O)/C=C2/c3ccccc3CC(C)(C)N2C)c1	19%	-3%	-6	18µM*	i
SMILES	MCF10A rerep	SW480 rerep	IL-1B inflam inh	KB-V1 MDR tox	KB-3-1 cytotox
O=C(O)c1ccc(NC2=Nc3cccc4cccc2c34)cc1	-2%	?	5	15µM*	?
O=C(Oc1ccccc1)c1cc(O)c(O)c(O)c1	.	.	130	i	i
CCN1CCN(C(=S)NC(=O)c2cccs2)CC1	0%	-12%	17	i	i
CC12CCC3c4ccc(OCC(=O)O)cc4CCC3C1CCC2=O (centres undefined)	9%	-5%	16	i	i
COC(=O)CSC1=C(C#N)C(c2ccc(C)cc2)C2=C(CCCC2=O)N1 (centres undefined)	28%	0%	0	i	i
CC(C)N(Cc1ccccc1)C(=O)COC(=O)/C=C/c1cnc2ccccc2n1	?	-1%	-201*	i	i
COc1cc(OC)cc(C(=O)OCC(=O)N(C)c2ccccc2)c1	4%	-4%	7	i	i
CCOc1ccc(NC(=O)Cn2c(=O)cc(C)c3c(C)nn(-c4cccc(Cl)c4C)c32)cc1	.	.	.	i	i
Cc1cc(Cl)ccc1OCC(=O)NC(=S)Nc1ccccc1N1CCOCC1	?	-3%	4	i	i
Cc1ccc2[nH]c(C)c(/C=C/c3cc[n+](C)cc3)c2c1	47%	?	?	i	2.1µM*
Nc1cccc2c1C(=O)N(CC(=O)NC13CC4CC(CC(C4)C1)C3)C2=O	?	?	27	i	i
Cc1ccc(NC(=O)c2nc(C)n(-c3ccc([N+](=O)[O-])cc3)n2)cc1	1%	-3%	-30	12µM*	i
CC(C)CN(C(=O)COC(=O)c1ccc2c(c1)OCO2)c1c(N)n(Cc2ccccc2)c(=O)[nH]c1=O	9%	0%	-55*	i	i
NS(=O)(=O)c1ccc(CNC(=O)c2sccc2-c2ccccc2)cc1	9%	2%	-13	i	i
CCc1ccc(NC(=O)CN(Cc2ccccc2)S(=O)(=O)c2ccc3nc(C)sc3c2)cc1	.	.	.	i	i
C=C1CCN(CC(=O)OC)S(=O)(=O)c2ccccc21	1%	-14%	-16	i	i
COc1ccc(Cl)cc1NC(=O)CN(C)C(=O)c1ccc(-n2cncn2)cc1	-19%	-12%	18	i	i
COc1ccc(N2CC(C(=O)N3CCCC(C)C3)CC2=O)cc1 (centres undefined)	3%	18µM*	20	i	i
Cc1cccc(Nc2nnc(-c3ccc(N4CCOCC4)c([N+](=O)[O-])c3)c3ccccc23)c1	17%	30%	-62*	i	?
COc1cccc(C(=O)N2CCN(Cc3ccccc3C(F)(F)F)CC2)c1	0%	12%	-4	i	i
CCc1ccc(S(=O)(=O)c2cn(CC)c3cc(N4CCOCC4)c(F)cc3c2=O)cc1	.	.	.	i	i
Cc1ccc(C(=O)C(C(=O)/C=C/c2ccccc2)=C2SCCCS2)cc1	21µM*	?	-111*	i	8.2µM*
CCNc1cc(N2CCN(S(=O)(=O)c3ccc4c(c3)CCCC4)CC2)ccc1[N+](=O)[O-]	18%	3%	11	1.5µM*	i
CCOC(=O)CCSc1nc(-c2ccc3c(c2)OCO3)cc(C(F)(F)F)c1C#N	5%	-5%	24	i	i
CCSc1nc(N)c(C#N)c(-c2ccccc2Cl)c1C#N	?	-12%	11	21µM*	i
COc1cc(S(=O)(=O)NCCOC23CC4CC(CC(C4)C2)C3)c(OC)cc1Cl	?	-8%	-55*	5.8µM*	?
Cc1ccc(-c2csc(NC(=O)c3c(C)noc3C)n2)cc1	?	1.6µM*	-18	?	i
Cc1nnnn1/C(=C\c1ccccc1)C(=O)OCC(=O)Nc1ccc(Cl)cc1F	?	?	-111*	i	i
COc1ccc2c(Cl)c(C(=O)NN3CCN(C)CC3)sc2c1	14%	-2%	-7	i	i
S=c1[nH]c2ccc(Cl)cc2[nH]1	2%	-5%	25	18µM*	i
